Rows were chosen to be rich in hits. Some 2.9% of all compounds tested hit in one or more screens of this group.
KLK7 zymogen act = proKLK7 zymogen activators, primary screen, biochemical, fluorescence intensity; purified proKLK7, EDANS-DABCYL substrate fluorescence; 100% is mature enzyme control, 0% vehicle; activation, % at 7 µM; 370,000 compounds, 0.9% hits;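 active = activation above the mean of all tested compounds plus 3 SD, computed per campaign excluding outliers beyond control limits, cut at about 13% in these data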
SMARCA2 activ = SMARCA2 (BRM) function activators, primary screen, cell-based, luminescence, high throughput | activation, % at 9.1 µM | AID 652017, 2013 | MG213 cells, MMTV-luciferase reporter, dexamethasone, overnight | 370,000 compounds, 1% hits; in the data active = activation above about 7.8%;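 note: 0% = vehicle wells and 100% = reference activator wells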
FAS TE block = FAS thioesterase domain inhibitors, primary screen, biochemical, fluorescence intensity, uHTS. 360,000 compounds, 0.67% hits. AID 602261, 2012. Fatty acid synthase (Homo sapiens), P49327. inhibition, % at 15 µM. recombinant FAS-TE, OMFH fluorogenic substrate, fluorescence endpoint;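 active = compounds whose normalised, plate-corrected inhibition of enzyme fluorescence in the single-dose primary screen is 50% or more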;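 note: 0% = DMSO with enzyme and 100% = substrate without enzyme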
GAA850 FXN act = FXN promoter activators, primary screen, cell-based, luciferase luminescence, HEK293 lucGAA850. HEK293 lucGAA850 FXN promoter luciferase reporter, 24 h; percent of 10 µM SAHA response. activation, % at 6 µM. 360,000 compounds, 0.56% hits. AID 540364, 2011;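 active = activation above the average of all compounds screened plus 3 SD, cutoff fixed separately per campaign, cut at about 7.5% in these data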;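 note: 0% = DMSO wells and 100% = 10 µM SAHA wells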
proKLK7 act conf = proKLK7 zymogen activators, confirmation, biochemical, fluorescence intensity, triplicate; activation, % at 7 µM; AID 686949, 2013; 3,200 compounds, 68% hits; shares compounds with KLK7 zymogen act; purified proKLK7, EDANS-DABCYL substrate fluorescence; scaled: vehicle 0, mature enzyme 100;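 active = activation, as change over the incubation, above the mean of all tested compounds plus 3 SD, cut at about 13% in these data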
EDANS-DABCYL int = EDANS-DABCYL substrate optical interference, artefact control for kallikrein-7 zymogen activator project, biochemical, fluorescence intensity, high throughput; shares compounds with KLK7 zymogen act; no enzyme, 4 h; solvent 0%, active enzyme control 100%; activation, % at 7 µM; 3,200 compounds, 80% hits;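 active = activation above the all-compound mean plus 3 SD, ignoring values outside control-based bounds, cut at about 4.8% in these data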;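 note: value is the 4 h activation minus the activation read at time zero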
* = called active by the depositor.

Screening CCOC(=O)NN1C(=O)c2ccccc2NC1c1ccc(OC)c(OC)c1 (centres undefined) returned KLK7 zymogen act 19.7*, SMARCA2 activ 3.9, FAS TE block -5.6, GAA850 FXN act 2.2, proKLK7 act conf 25.1* and EDANS-DABCYL int 26.4*.
`O=C(NCC1OCCc2ccccc21)c1ccc(NC(=O)c2ccccc2Cl)cc1` (centres undefined) gave KLK7 zymogen act -0.7, SMARCA2 activ -4.8, FAS TE block -4.0 and GAA850 FXN act 0.2.
For O=C(CSc1nc2sc3c(c2c(=O)[nH]1)CCCC3)NCCO the results were KLK7 zymogen act 0.3, SMARCA2 activ -6.3, FAS TE block -4.3 and GAA850 FXN act -0.6.
For O=C(Nc1cccc([N+](=O)[O-])c1)C1C2/C=C\CCCCC21 (centres undefined) the results were KLK7 zymogen act 0.7, SMARCA2 activ -2.6, FAS TE block 15.5 and GAA850 FXN act 0.9.
Screening COc1ccc(-c2cn3ccccc3n2)cc1[N+](=O)[O-] returned KLK7 zymogen act -0.3, SMARCA2 activ 3.8, FAS TE block 0.5 and GAA850 FXN act 6.2.
`Cc1cnc(-c2nnc(N(C)C(=O)C3CCOC3)s2)cn1` (centres undefined) gave KLK7 zymogen act 31.3*, SMARCA2 activ 0.4, FAS TE block -6.5, GAA850 FXN act 0.9, proKLK7 act conf 43.2* and EDANS-DABCYL int 45.7*.
Screening O=C(NC1CCCC1)c1cc2c(ccc3ccccc32)o1 returned KLK7 zymogen act 1.0, SMARCA2 activ 7.5, FAS TE block 0.3 and GAA850 FXN act 4.0.
For C=CCNC(=S)NNC(=O)c1cccn(Cc2cccc(Cl)c2)c1=O the results were KLK7 zymogen act 26.6*, SMARCA2 activ 1.6, FAS TE block -4.1, GAA850 FXN act 1.2, proKLK7 act conf 42.5* and EDANS-DABCYL int 43.9*.
`O=C(NC(c1ccccc1)c1ccccc1)C1CCCO1` (centres undefined) gave KLK7 zymogen act 0.4, SMARCA2 activ -3.1, FAS TE block -3.0 and GAA850 FXN act -0.1.
Screening Cc1ccc(C(=O)Nc2ccc(NC(=O)c3ccc(C)o3)cc2)o1 returned KLK7 zymogen act 29.3*, SMARCA2 activ -1.2, FAS TE block -0.1, GAA850 FXN act -0.6, proKLK7 act conf 30.9* and EDANS-DABCYL int 18.3*.
CN1C(=O)c2ccccc2N(C)C1c1cccc(O)c1 (centres undefined) was read as KLK7 zymogen act 50.1*, SMARCA2 activ -2.0, FAS TE block -1.5, GAA850 FXN act 2.4, proKLK7 act conf 32.1* and EDANS-DABCYL int 35.4*.
`CC(=O)Nc1ccc(NC(=O)c2cc(=O)c3ccc(C)cc3o2)cc1` gave KLK7 zymogen act 15.3*, SMARCA2 activ -0.8, FAS TE block -3.7, GAA850 FXN act -0.7, proKLK7 act conf 0.2 and EDANS-DABCYL int 0.5.
`CCN(CC)C(=O)[C@H]1C[C@H](CC(=O)NCCCOC)C(=O)N2CCc3c([nH]c4cc(-c5ccco5)ccc34)[C@]12C` gave KLK7 zymogen act 163.8*, SMARCA2 activ -0.6, FAS TE block -5.5, GAA850 FXN act -1.2, proKLK7 act conf 166.4* and EDANS-DABCYL int 206.2*.
CCc1nc(C#N)c(N2CCCCC2)o1 was read as KLK7 zymogen act -0.5, SMARCA2 activ -1.5, FAS TE block -9.2 and GAA850 FXN act 3.0.
For O=C1/C(=C/c2cccc([N+](=O)[O-])c2)Oc2cc(O)ccc21 the results were KLK7 zymogen act -0.2, SMARCA2 activ -0.8, FAS TE block 5.9 and GAA850 FXN act -1.0.
Cn1c(-c2cccs2)nc2ccccc21 was read as KLK7 zymogen act 0.5, SMARCA2 activ 3.8, FAS TE block -5.6 and GAA850 FXN act 5.9.
COC(=O)Cc1c(C)c2ccc(OC(=O)c3ccccc3)cc2oc1=O was read as KLK7 zymogen act 422.5*, SMARCA2 activ -2.0, FAS TE block 1.7, GAA850 FXN act -0.4, proKLK7 act conf 631.5* and EDANS-DABCYL int 511.5*.
Screening Cc1c2cccn2cc[n+]1C returned KLK7 zymogen act 17.6*, SMARCA2 activ 0.7, FAS TE block -9.5, GAA850 FXN act 1.7, proKLK7 act conf 31.9* and EDANS-DABCYL int 26.8*.
Screening COc1ccc(C(=O)Nc2ccc(S(=O)(=O)N3CCCCC3)cc2)cc1OC returned KLK7 zymogen act 0.2, SMARCA2 activ -5.3, FAS TE block 9.4 and GAA850 FXN act 0.5.
Screening C=CCNC(=S)NNC(=O)c1cccn(Cc2ccc(Cl)cc2)c1=O returned KLK7 zymogen act 27.3*, SMARCA2 activ -5.4, FAS TE block -7.0, GAA850 FXN act 1.4, proKLK7 act conf 38.9* and EDANS-DABCYL int 46.6*.
Cc1ccc2[nH]c3c(c2c1)SC(C)(C)CC3=O was read as KLK7 zymogen act 15.3*, SMARCA2 activ 0.7, FAS TE block 5.7, GAA850 FXN act -0.2, proKLK7 act conf 12.7* and EDANS-DABCYL int 16.2*.
CCOC(=O)C1=C(CN2CCN(C(=O)c3ccco3)CC2)NC(=O)NC1c1ccc(OC(C)C)cc1 (centres undefined) was read as KLK7 zymogen act 0.4, SMARCA2 activ -2.7, FAS TE block -1.5 and GAA850 FXN act -1.6.
For Cc1cccc(NC(=S)NNC(=S)NC2CCCCC2)c1C the results were KLK7 zymogen act 27.6*, SMARCA2 activ 1.0, FAS TE block -6.8, GAA850 FXN act 1.4, proKLK7 act conf 1.4 and EDANS-DABCYL int -0.8.
Screening CC1CCN(Cc2cc(=O)oc3cc(O)c(Cl)cc23)CC1 returned KLK7 zymogen act 48.1*, SMARCA2 activ -2.3, FAS TE block -4.7, GAA850 FXN act -1.6, proKLK7 act conf 70.3* and EDANS-DABCYL int 70.9*.
For CCc1ccc(NC(=O)Cn2nnc(C(=O)NCc3ccco3)c2N)cc1 the results were KLK7 zymogen act 0.1, SMARCA2 activ -2.2, FAS TE block -5.7 and GAA850 FXN act 0.1.
Screening Cc1cnc(-c2nnc(N(C)C(=O)c3cccnc3)s2)cn1 returned KLK7 zymogen act 42.1*, SMARCA2 activ 4.7, FAS TE block -1.8, GAA850 FXN act 2.7, proKLK7 act conf 72.4* and EDANS-DABCYL int 74.4*.
For CCOC(=O)C1(N(CC)CC)Sc2cc(C)ccc2NC1=O (centres undefined) the results were KLK7 zymogen act -0.6, SMARCA2 activ -3.9, FAS TE block 5.1 and GAA850 FXN act -3.8.
Screening COCCn1c(-c2cccs2)nc2nc3ccccc3nc21 returned KLK7 zymogen act 37.7*, SMARCA2 activ 1.9, FAS TE block 2.9, GAA850 FXN act -0.2, proKLK7 act conf 68.5* and EDANS-DABCYL int 73.0*.
For COc1ccc(NC(=O)C2CC(c3ccc(Cl)cc3)=NO2)cc1 (centres undefined) the results were KLK7 zymogen act 0.2, SMARCA2 activ 0.9, FAS TE block -3.1 and GAA850 FXN act 1.3.
COC(=O)c1c(C)[nH]c(C(=O)/C=C/c2ccccc2Cl)c1C was read as KLK7 zymogen act 0.5, SMARCA2 activ 4.9, FAS TE block -4.3 and GAA850 FXN act 3.1.

High-throughput results deposited in PubChem by several laboratories.
